Results filed as inconclusive are left out. Calls of active or inactive are those of the source. Unless noted, calls follow the shape of the dose curve; as a rule, active = well fitted curve in the direction sought with a large enough effect; inconclusive = small, poorly fitted or top-dose-only effect, or another doubt; inactive = no such curve, though single readings can be large; an effect the other way counts as inactive or inconclusive.
Experiments:
[1] = molecular target: Cytochrome P450 3A4 (Homo sapiens) (UniProt P08684); test: qHTS Assay for Inhibitors and Substrates of Cytochrome P450 3A4 (AID 884); conditions: recombinant CYP3A4, Luciferin-PPXE luminescence; series mostly up to 57.1 µM; also: % is scaled to controls: 0 for no effect and ±100 for the full control effect; nearly all actives have a fitted effect of over 50% in size
How it was run: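 Luminescent readout of luciferin produced by CYP3A4 (20 nM) dealkylation of Luciferin-PPXE, 25 uM (its KM). NADPH-driven reaction ran 60 min at RT after 10 min compound preincubation; data scaled to 57 uM ketoconazole as 100% inhibition.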

[2] = Confirmation and Secondary Assay for Modulators of Hemoglobin Beta Chain Splicing at IVS2 654 locus (AID 910); conditions: HeLa EGFP-654 splicing reporter, GFP fluorescence, 48 h; series mostly up to 46.1 µM;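 also: per-well total GFP intensity by laser scanning cytometry after 2-day treatment; % of control where 0% means no effect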
How it was run: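 HeLa cells stably carrying EGFP interrupted by mutant beta-globin IVS2-654 intron (CMV-driven) were treated with compound for 2 days at 37C; corrected splicing was scored as total peak GFP intensity per well (488 nm excitation, 500-520 nm emission).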

[3] = Confirmation and Secondary Assay for Modulators of Hemoglobin Beta Chain Splicing at IVS2 705 locus (AID 930); conditions: HeLa EGFP-705 splicing reporter, GFP fluorescence, 48 h; series mostly up to 46.1 µM;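 also: HeLa cells stably expressing the EGFP-705 splicing reporter; GFP fluorescence per well restored by corrected splicing of the IVS2-705 intron in EGFP; % of control where 0% means no effect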
How it was run: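 Assay measures total GFP intensity per well in HeLa EGFP-705 cells after 2 days with compound; mis-splicing normally truncates EGFP, so fluorescence indicates corrected splicing.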

[4] = qHTS Assay for Lipid Storage Modulators (AID 1519; calls by dose curve; as to activity change, negative = inhibition: % is scaled to controls: 0 for no effect and ±100 for the full control effect); conditions: Drosophila S3 cells, BODIPY lipid droplet/cell ratio, laser cytometry, cells loaded with oleic acid; for activity change, negative = inhibition: at 57.5 µM (top of the series)
How it was run: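 Cells seeded at 5,000 per well were treated with compounds over a concentration series and loaded with oleic acid (400 uM, as added). Lipid droplet fluorescence (488 nm excitation, 500-530 nm channel) was read by laser-scanning cytometry and normalized to 20 uM Triacsin C.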

[5] = molecular target: Ubiquitin carboxyl-terminal hydrolase 1 (Homo sapiens) (UniProt O94782); test: Inhibitors of USP1/UAF1: Pilot qHTS (AID 504865); conditions: purified USP1/UAF1, Ub-rhodamine cleavage fluorescence; series mostly up to 114 µM; also: potency is read from the fitted curve at half-maximal effect; nearly all actives have a fitted effect of over 35% in size
How it was run: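 USP1/UAF1 complex (1nM) preincubated with compound 15 min at room temperature, then Ub-Rho substrate (150nM final) added. Fluorescence read kinetically at 480/540 nm, 6 reads every 60 seconds. Buffer: 50mM HEPES pH 7.8, 0.5mM EDTA, 0.1 mg/ml BSA, 1mM TCEP, 0.01% Tween-20.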

Furin (Homo sapiens) = Furin (Homo sapiens) (UniProt P09958); test: Furin counterscreen qHTS for Zika virus inhibitors (AID 1347149); conditions: furin enzymatic counterscreen, fluorogenic substrate; series mostly up to 114 µM; also: nearly all actives have a fitted effect of over 70% in size; also: potency is read from the fitted curve at half-maximal effect;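 as to activity change, negative = inhibition: purified recombinant full-length human furin enzyme at 5 nM; fluorescence gain from furin cutting a BOC-RVRR-AMC peptide substrate over 15 min; top concentration of the series differs between compounds; plate controls were no-inhibitor control for no effect and no-enzyme control for full effect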
How it was run: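 Counterscreen measures cleavage of 2 microM BOC-RVRR-AMC, below its ~15 microM Km, by 5 nM full-length human furin at pH 7.0 after a 15-min compound preincubation. Inhibition derives from the 15-min fluorescence increase at 37C.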

[6] = tested on: Zika virus NS2B-NS3 protease (unlinked complex); test: Confirmatory screen GU AMC qHTS for Zika virus inhibitors (AID 1347153); conditions: Recombinant NS2B-NS3 protease, AMC substrate fluorescence; series mostly up to 111 µM;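 also: enzyme at 25 nM with substrate at 10 µM below its Km of 18.3 µM; potency is read from the fitted curve at half-maximal effect; nearly all actives have a fitted effect of over 70% in size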
How it was run: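 Fluorescence change (ex 340/em 450 nm) over 15 min, ~20% substrate conversion, normalized to no-inhibitor and no-enzyme controls, then Hill-fitted. Unlinked protease at 25 nM; AMC peptide 10 µM.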

[7] = ZIKV-mCherry secondary qHTS for Zika virus inhibitors (AID 1347158); conditions: Vero cells, ZIKV-mCherry infection imaging, 48-72 h; series mostly up to 49.2 µM; also: top concentration of the series differs between compounds
How it was run: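 Read-out is percent infection: mCherry-positive Vero cells (nuclear-proximal intensity >450 RFU, 3 SD above negative controls) counted by high-content imaging of Hoechst-stained, PFA-fixed wells after 48-72 h with ZIKV-mCherry at MOI 1 and compound.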

[8] = tested on: Zika virus NS2B-NS3 protease (linked); test: 384 well plate NINDS AMC confirmatory qHTS for Zika virus inhibitors (AID 1347163); conditions: Recombinant NS2B-NS3 protease, Ac-VKTGKR-AMC fluorescence; series mostly up to 1 mM; also: potency is read from the fitted curve at half-maximal effect; nearly all actives have a fitted effect of over 50% in size
How it was run: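 Enzyme (5, 30 or 60 nM final) first met test compounds for ~15 min. The AMC-tagged peptide Ac-VKTGKR-AMC followed at 30 microM. Fluorescence was then recorded at 25 min and scaled against no-enzyme and no-inhibitor wells.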

[9] = tested on: Zika virus NS2B-NS3 protease (linked construct); test: 384 well plate NINDS Rhodamine confirmatory qHTS for Zika virus inhibitors (AID 1347164); conditions: rhodamine-110 peptide substrate fluorescence; series mostly up to 1 mM;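 also: fluorescence from protease cleavage of Ac-LKRR-rhodamine 110 substrate; potency is read from the fitted curve at half-maximal effect; nearly all actives have a fitted effect of over 65% in size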
How it was run: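 Linked protease at a final 5 nM, 30 nM or 60 nM was preincubated ~15 min with compounds, then given 10 microM Ac-LKRR-Rhodamine 110. Fluorescence (ex 485/em 538 nm) after 25 min in the dark at room temperature.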

[10] = Tertiary RLuc qRT-PCR qHTS assay for Zika virus inhibitors (AID 1347169); conditions: infected Vero cells, reporter luminescence, 48-72 h; series mostly up to 1.74 µM; also: top concentration of the series differs between compounds; % is scaled to controls: 0 for no effect and ±100 for the full control effect; nearly all actives have a fitted effect of over 55% in size
How it was run: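 Vero cells (1,000 per well) plated overnight at 37 degrees C, treated with compound in DMSO, then infected with recombinant ZIKV-RLuc (Cambodian) at MOI 1-2 for 48-72 hrs. Live-cell Renilla luciferase substrate added; luminescence read after 1-1.5 hrs.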

[11] = molecular target: Cytochrome P450 3A4 (Homo sapiens) (UniProt P08684); test: qHTS Assay for Activators of Cytochrome P450 3A4 (AID 885); conditions: recombinant CYP3A4, Luciferin-PPXE luminescence, 60 min; series mostly up to 57.1 µM; also: nearly all actives have a fitted effect of over 65% in size
How it was run: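 Activators are scored by enhanced luminescence from CYP3A4 conversion of luciferin-PPXE (25uM, equal to KM) to luciferin, after 60 min at RT with an NADPH-regenerating system.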

[12] = molecular target: Tyrosyl-DNA phosphodiesterase 1 (Homo sapiens) (UniProt Q9NUW8); test: Confirmation Assay for Inhibitors of Tyrosyl-DNA Phosphodiesterase (TDP1) (AID 489007); conditions: recombinant human TDP1 enzymatic activity, dose-response; also: potency is read from the fitted curve at half-maximal effect; nearly all actives have a fitted effect of over 40% in size
How it was run: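 AlphaScreen read-out: streptavidin donor and anti-FITC acceptor beads (10 ug/ml) bind intact substrate, so Tdp1 removal of tyrosine-FITC lowers signal. Enzyme 1 nM, substrate 15 nM, 5 min reaction at room temperature after 15 min compound preincubation.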

[13] = Confirmatory screen GU Rhodamine qHTS for Zika virus inhibitors qHTS (AID 1347157); conditions: purified enzyme assay, Rhodamine110 substrate fluorescence, 15 min; series mostly up to 114 µM; also: nearly all actives have a fitted effect of over 70% in size; also: potency is read from the fitted curve at half-maximal effect;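 as to activity change, negative = inhibition: plate controls were no-inhibitor wells for no effect and no-enzyme wells for full effect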
How it was run: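 Unlinked NS2B/NS3, 25 nM; Rhod110 peptide, 1.5 microM; compounds, up to 114 microM. Reaction run 15 min at RT in 10 mM Tris-HCl pH 8.0, 0.01% Tween 20; kinetic fluorescence change fitted with a 4-parameter Hill model.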

[14] = Confirmatory screen NINDS Rhodamine qHTS for Zika virus inhibitors (AID 1347161); conditions: purified enzyme assay, Rhodamine110 substrate fluorescence, 15 min; series mostly up to 114 µM; also: potency is read from the fitted curve at half-maximal effect; nearly all actives have a fitted effect of over 60% in size
How it was run: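 qHTS dose-response: 25 nM linked protease, pH 8.0 Tris/Tween buffer, cpd titration, 15 min RT preinc, 1.5 microM Rhod110 peptide, 15 min reaction (~15% conversion), Ex480/Em540; 4-parameter Hill fit.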

[15] = tested on: Zika virus NS2B-NS3 protease (linked construct); test: Confirmatory screen NINDS AMC qHTS for Zika virus inhibitors (AID 1347152); conditions: Purified linked NS2B-NS3, AMC substrate fluorescence; series mostly up to 110 µM; also: nearly all actives have a fitted effect of over 70% in size; also: potency is read from the fitted curve at half-maximal effect;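 as to activity change, negative = inhibition: AMC fluorescence gain from cleaved Bz-Nle-KRR-AMC substrate over 15 min; top concentration of the series differs between compounds; 0% = no-inhibitor control and -100% = no-enzyme control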
How it was run: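 Purified NS2B-NS3 protease with NS2B hydrophilic domain linked to NS3 protease domain by flexible linker, 1 nM final in 10 mM Tris-HCl pH 8.0, 0.01% Tween 20. Compounds preincubated 15 min, room temperature; Bz-Nle-KRR-AMC 10 microM (Km 18.3 µM); 15-min fluorescence change, 4-parameter Hill fit.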

[16] = tested on: Zika virus NS2B-NS3 protease; test: Primary screen GU AMC qHTS for Zika virus inhibitors (AID 1347154); conditions: Zika NS2B-NS3 unlinked protease, AMC fluorogenic substrate; series mostly up to 54.1 µM
How it was run: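 Unlinked Zika NS2B hydrophilic domain/NS3 protease domain noncovalent complex (25 nM final) in 10 mM Tris-HCl pH 8.0, 0.01% Tween 20, with AMC peptide substrate. Fluorescence (ex 340, em 450 nm) change over 15 min, room temperature; percent inhibition fitted to 4-parameter Hill equation.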

[17] = Vero cells viability qHTS for Zika virus inhibitors (AID 1347167); conditions: cytotoxicity counter-screen (Zika); series mostly up to 45.9 µM; also: % is scaled to controls: 0 for no effect and ±100 for the full control effect
How it was run: (§1)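 To flag cytotoxic protease inhibitors, viability is measured by ATP-dependent luminescence (CellTiter Glo) after cells attached overnight receive compound for 24 to 48 hours in DMEM with 4% FBS.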

[18] = HepG2 cells viability qHTS for Zika virus inhibitors (AID 1347168); conditions: Zika counter-screen; series mostly up to 45.9 µM; also: % is scaled to controls: 0 for no effect and ±100 for the full control effect
How it was run: as §1

[19] = Primary qHTS for small molecule stabilizers of the endoplasmic reticulum resident proteome: Secreted ER Calcium Modulated Protein (SERCaMP) assay (AID 1508630); conditions: SH-SY5Y GLuc-SERCaMP (Gaussia luciferase released on ER calcium loss) secretion, thapsigargin, luminescence; series mostly up to 38.4 µM; also: % is scaled to controls: 0 for no effect and ±100 for the full control effect
How it was run: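 The SH-SY5Y reporter protocol was run at 3 concentrations up to 38.3 uM (primary) or 11 concentrations (follow-up): 16 h compound, 100 nM thapsigargin for 4 h, then extracellular luciferase luminescence.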

[20] = measured here: cell count channel max response
[21] = measured here: lipid channel max response

Sequence of Furin (Homo sapiens) (P09958 whole entry, looked up): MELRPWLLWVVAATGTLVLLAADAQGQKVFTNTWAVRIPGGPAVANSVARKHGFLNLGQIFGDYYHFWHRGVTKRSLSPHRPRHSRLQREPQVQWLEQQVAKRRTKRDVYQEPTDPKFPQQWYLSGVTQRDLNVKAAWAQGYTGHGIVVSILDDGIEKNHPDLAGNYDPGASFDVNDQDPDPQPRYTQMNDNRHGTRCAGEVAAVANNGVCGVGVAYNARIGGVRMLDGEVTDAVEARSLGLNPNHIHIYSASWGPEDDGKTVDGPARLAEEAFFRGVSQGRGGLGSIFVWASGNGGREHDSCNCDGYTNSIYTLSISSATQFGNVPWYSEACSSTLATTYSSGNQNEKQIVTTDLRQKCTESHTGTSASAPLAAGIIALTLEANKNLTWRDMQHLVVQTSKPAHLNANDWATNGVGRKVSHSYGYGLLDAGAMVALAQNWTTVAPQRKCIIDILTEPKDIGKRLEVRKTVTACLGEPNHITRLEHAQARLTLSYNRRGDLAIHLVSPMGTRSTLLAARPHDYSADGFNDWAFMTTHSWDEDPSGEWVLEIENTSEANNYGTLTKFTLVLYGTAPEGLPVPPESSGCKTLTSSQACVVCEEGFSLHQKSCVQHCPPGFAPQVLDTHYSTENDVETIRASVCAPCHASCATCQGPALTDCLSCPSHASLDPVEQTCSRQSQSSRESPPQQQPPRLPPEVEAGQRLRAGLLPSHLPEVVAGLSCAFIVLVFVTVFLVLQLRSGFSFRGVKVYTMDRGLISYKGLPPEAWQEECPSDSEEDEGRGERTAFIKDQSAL
Sequence of Tyrosyl-DNA phosphodiesterase 1 (Homo sapiens) (Q9NUW8 whole entry, looked up): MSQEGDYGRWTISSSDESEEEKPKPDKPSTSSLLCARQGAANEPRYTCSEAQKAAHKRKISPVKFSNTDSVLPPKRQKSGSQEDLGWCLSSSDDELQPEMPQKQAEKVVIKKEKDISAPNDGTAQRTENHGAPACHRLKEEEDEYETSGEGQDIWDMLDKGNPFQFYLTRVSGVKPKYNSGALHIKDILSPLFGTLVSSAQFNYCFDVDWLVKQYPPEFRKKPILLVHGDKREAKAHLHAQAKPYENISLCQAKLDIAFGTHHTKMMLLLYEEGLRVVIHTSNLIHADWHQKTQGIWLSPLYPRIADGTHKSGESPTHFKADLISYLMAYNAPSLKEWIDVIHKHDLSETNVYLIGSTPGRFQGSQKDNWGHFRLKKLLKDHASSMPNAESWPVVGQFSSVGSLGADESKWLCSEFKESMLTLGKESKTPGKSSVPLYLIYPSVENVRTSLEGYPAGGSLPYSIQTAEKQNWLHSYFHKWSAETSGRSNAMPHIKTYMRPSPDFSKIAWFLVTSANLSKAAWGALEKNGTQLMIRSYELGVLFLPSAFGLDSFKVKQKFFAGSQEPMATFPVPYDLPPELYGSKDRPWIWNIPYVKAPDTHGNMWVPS
Sequence of Cytochrome P450 3A4 (Homo sapiens) (P08684 whole entry, looked up): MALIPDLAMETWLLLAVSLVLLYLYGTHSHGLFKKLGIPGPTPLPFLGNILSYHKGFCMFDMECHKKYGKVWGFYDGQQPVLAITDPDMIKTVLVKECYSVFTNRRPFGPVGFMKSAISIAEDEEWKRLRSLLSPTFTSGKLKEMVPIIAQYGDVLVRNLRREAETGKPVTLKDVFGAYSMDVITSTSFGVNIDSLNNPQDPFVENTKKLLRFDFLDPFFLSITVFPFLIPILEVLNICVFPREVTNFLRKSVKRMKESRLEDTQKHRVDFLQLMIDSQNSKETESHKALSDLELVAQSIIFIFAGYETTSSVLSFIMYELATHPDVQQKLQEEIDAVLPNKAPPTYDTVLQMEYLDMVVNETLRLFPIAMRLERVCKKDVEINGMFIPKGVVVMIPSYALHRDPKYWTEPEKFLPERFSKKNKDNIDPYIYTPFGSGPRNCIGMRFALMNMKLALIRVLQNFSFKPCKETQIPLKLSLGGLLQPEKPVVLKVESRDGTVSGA
Sequence of Ubiquitin carboxyl-terminal hydrolase 1 (Homo sapiens) (O94782 whole entry, looked up): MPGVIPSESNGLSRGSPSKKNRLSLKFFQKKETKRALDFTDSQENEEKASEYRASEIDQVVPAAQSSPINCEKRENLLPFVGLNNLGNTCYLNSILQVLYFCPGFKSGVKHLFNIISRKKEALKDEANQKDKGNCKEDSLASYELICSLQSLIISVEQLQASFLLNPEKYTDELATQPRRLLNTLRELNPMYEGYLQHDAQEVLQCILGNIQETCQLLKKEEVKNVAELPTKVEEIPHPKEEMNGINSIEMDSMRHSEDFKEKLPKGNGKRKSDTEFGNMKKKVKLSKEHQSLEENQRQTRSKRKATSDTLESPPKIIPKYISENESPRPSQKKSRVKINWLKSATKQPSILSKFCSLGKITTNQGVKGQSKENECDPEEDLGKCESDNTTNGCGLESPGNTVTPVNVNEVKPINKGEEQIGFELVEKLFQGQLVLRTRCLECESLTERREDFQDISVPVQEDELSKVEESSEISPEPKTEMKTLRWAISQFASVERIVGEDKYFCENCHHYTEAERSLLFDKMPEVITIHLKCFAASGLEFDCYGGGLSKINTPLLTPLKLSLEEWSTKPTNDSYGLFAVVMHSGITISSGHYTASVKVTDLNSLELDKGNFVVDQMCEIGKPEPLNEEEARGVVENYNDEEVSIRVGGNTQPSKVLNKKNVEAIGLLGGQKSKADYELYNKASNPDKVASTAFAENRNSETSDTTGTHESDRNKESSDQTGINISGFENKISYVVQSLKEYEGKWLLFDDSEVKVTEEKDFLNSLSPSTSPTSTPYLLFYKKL

O=C(OC1Cc2c(O)cc(O)cc2OC1c1cc(O)c(O)c(O)c1-c1c(C2Oc3cc(O)cc(O)c3CC2O)cc(O)c(O)c1O)c1cc(O)c(O)c(O)c1 (stereo not given)
inactive: Potency [1] | outcome [2] | outcome [3] | activity change, negative = inhibition [4] 6.85% | Potency [7] | Potency [10]
26.1%: max response [4, 21]
active: Potency [5] 44.7 µM | Potency (Furin (Homo sapiens)) 17.5 µM | Potency [6] 44.1 µM | Potency [8] 22.4 µM | Potency [9] 17.8 µM
18.1%: max response [4, 20]

O=c1c(-c2cc(O)c(O)c(O)c2)coc2cc(O)c(O)c(O)c12
inactive: Potency [11] | outcome [2] | outcome [3] | activity change, negative = inhibition [4] 15.6% | Potency (Furin (Homo sapiens)) | Potency [7]
21.8%: max response [4, 21]
active: Potency [12] 0.282 µM | Potency [13] 22.4 µM | Potency [14] 12.6 µM | Potency [8] 316 µM | Potency [9] 126 µM
7.38%: max response [4, 20]

Cc1ccc(C(=O)Nc2ccc(C(=O)OCc3cc(=O)n4nc(C5CC5)sc4n3)cc2)cc1
inactive: Potency (Furin (Homo sapiens)) | Potency [13]

CC(=O)C(N=Nc1ccc(S(=O)(=O)Nc2ccccn2)cc1)C(=O)Nc1ccc(Cl)cc1 (stereo not given)
inactive: Potency (Furin (Homo sapiens)) | Potency [7] | Potency [10]
active: Potency [15] 44.7 µM | Potency [14] 20 µM | Potency [8] 22.4 µM | Potency [9] 25.1 µM

O=C(COC(=O)c1cccc(NC(=O)c2ccc(Br)cc2)c1)c1ccc(Br)cc1
inactive: Potency (Furin (Homo sapiens)) | Potency [13]

Clc1nc2n[nH]nc2nc1Cl
inactive: Potency [7] | Potency [10]
active: Potency (Furin (Homo sapiens)) 39.8 µM | Potency [15] 22.4 µM | Potency [14] 5.62 µM

O=C(Nc1cccc(C(=O)OCc2cc(=O)n3nc(C4CC4)sc3n2)c1)c1cccc(F)c1
inactive: Potency [7] | Potency [10]
active: Potency (Furin (Homo sapiens)) 41.8 µM | Potency [13] 50.1 µM | Potency [14] 25.1 µM | Potency [9] 17.8 µM

N#Cc1ccc(OCC2CN(Cc3c[nH]c4ccccc34)C(=O)c3c(ccnc3-c3ccc(OCC(=O)O)cc3)O2)cc1 (stereo not given)
inactive: Potency (Furin (Homo sapiens)) | Potency [15] | Potency [7] | Potency [10]
active: Potency [9] 39.8 µM

O=C(O)CSc1nc2ccc(NC(=O)COc3ccc(Cl)cc3)cc2s1
active: Potency [12] 11.2 µM | Potency [13] 31.6 µM | Potency [14] 20 µM | Potency [8] 25.1 µM | Potency [9] 28.2 µM
inactive: Potency (Furin (Homo sapiens)) | Potency [7] | Potency [10]

CC1(C(=O)O)NCCc2cc(O)c(O)cc21 (stereo not given)
active: Potency (Furin (Homo sapiens)) 24.1 µM | Potency [16] 10.6 µM | Potency [14] 27.8 µM
inactive: Potency [17] | Potency [18] | Potency [10] | Potency [19]

COc1cc(C2Nc3ccccc3-c3nnc(SCc4ccc(Cl)cc4)nc3O2)ccc1OCC(=O)O (stereo not given)
active: Potency [13] 28.2 µM | Potency [14] 25.1 µM | Potency [8] 282 µM | Potency [9] 79.4 µM
inactive: Potency (Furin (Homo sapiens)) | Potency [7] | Potency [10]

Source: PubChem BioAssay (NCATS)
